Screening results (PubChem BioAssay)
LmPK inh: blocks Leishmania mexicana pyruvate kinase activity; AID 1721; Potency, µM (top dose mostly 57.5 µM), for inactives: at the top dose activity change, negative = inhibition, most hits filed as inhibitors; actives 0.37% (n = 290,000); Q27686; purified LmPK, Kinase-Glo ATP luminescence, 1 h; further: potency means the concentration at half of the fitted maximal effect; on the % scale 0 is the no-effect control and ±100 the full control effect
Target sequence (Q27686 whole entry, looked up): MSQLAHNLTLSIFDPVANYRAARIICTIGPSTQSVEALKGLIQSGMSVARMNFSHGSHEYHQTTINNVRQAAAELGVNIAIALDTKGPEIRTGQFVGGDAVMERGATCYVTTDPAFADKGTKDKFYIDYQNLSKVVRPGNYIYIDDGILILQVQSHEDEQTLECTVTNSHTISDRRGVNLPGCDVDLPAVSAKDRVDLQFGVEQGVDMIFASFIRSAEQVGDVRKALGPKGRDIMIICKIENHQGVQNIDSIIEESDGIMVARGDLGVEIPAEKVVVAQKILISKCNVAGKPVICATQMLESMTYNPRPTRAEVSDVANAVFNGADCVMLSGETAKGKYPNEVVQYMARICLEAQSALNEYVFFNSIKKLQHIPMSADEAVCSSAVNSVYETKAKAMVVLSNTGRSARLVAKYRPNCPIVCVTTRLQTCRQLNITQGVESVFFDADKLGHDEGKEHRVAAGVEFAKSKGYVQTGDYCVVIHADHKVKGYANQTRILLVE
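ATP generated from ADP (0.1 mM) and PEP (0.5 mM) by 0.1 nM LmPK over 1 h at room temperature (pH 7.2 imidazole buffer) was detected by coupled luciferase luminescence. Values were normalized to uninhibited and no-enzyme wells.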
Shiga toxin inh: blocks Shiga toxin action in Vero cells; Vero cells, Shiga toxin protein synthesis inhibition reporter; inhibition, % at 38.7 µM; actives 9.2% (n = 290,000); in the data active means inhibition mostly above about 28%, no sharp cut-off; inactive means mostly below about 43%; further: 0% is about no effect
Cycloheximide cs: affects cycloheximide protein synthesis inhibition readout, counter-screen. actives 12% (n = 300,000). max response, %. AID 2314. cell reporter, cycloheximide protein synthesis inhibition counterscreen; in the data active means max response mostly above about 13%, no sharp cut-off; inactive means mostly below about 14%; further: read at 38.3 µM for the half of the compounds with a filed dose; 0% is about no effect
RE007 growth inh: less growth of the S. pombe RE007 Vpr strain | Potency, µM (series often up to 92.2 µM), for inactives: at the top dose activity change, negative = less growth, most hits filed as inhibitors | AID 651644 | S. pombe RE007 Vpr strain, BacTiter-Glo ATP luminescence, 24 h | actives 0.21% (n = 360,000); active means well fitted falling curve with a large enough effect; inconclusive means small, poorly fitted or top-dose-only effect; inactive means no such curve, though single readings can be large or run the other way; further: potency means the concentration at half of the fitted maximal effect; on the % scale 0 is the no-effect control and ±100 the full control effect; nearly all actives have a fitted effect of over 50% in size
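Fission yeast strain RE007, carrying one chromosomally integrated HIV-1 vpr copy, was seeded at OD 0.01 in PMG+AL medium with 23 nL pinned compound. After 24 h at 30 °C and 99% humidity, viability was read by BacTiter-Glo luminescence.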
FBPA Giardia inh: Giardia lamblia aldolase inhibition; purified Giardia FBPA; Potency, µM (titrated, usually from 59.6 µM), without a hit: at the highest dose activity, negative = inhibition, actives largely listed as inhibitors; actives 0.71% (n = 290,000); AID 2451; further: potency means the concentration at half of the fitted maximal effect; on the % scale 0 is the no-effect control and ±100 the full control effect; nearly all actives have a fitted effect of over 55% in size
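40 nM FBPA preincubated 10 min at RT with compound (up to 57.5 uM final), then substrate plus GAPDH/TPI/NAD/arsenate coupling and diaphorase/resazurin added. Fluorescence read after 20 min at RT, 525/598 nm.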
Tb PYK inh: blocks Trypanosoma brucei pyruvate kinase; actives 0.12% (n = 410,000); AID 624173; Potency, µM (doses to about 76.8 µM), for the others: top-dose activity, negative = inhibition, most hits filed as inhibitors; TbPYK enzyme, Kinase-Glo Plus ATP luminescence, 45 min; further: potency means the concentration at half of the fitted maximal effect; on the % scale 0 is the no-effect control and ±100 the full control effect; nearly all actives have a fitted effect of over 50% in size
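Luminescent Kinase-Glo Plus end-point after 45 min room-temperature reaction of T. brucei pyruvate kinase started with 130 uM ADP (final). Buffer TEA 50 mM pH 7.2 with KCl, MgCl2, BSA, Tween-20; titration-based qHTS with fitted concentration-effect curves.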
* hit, by the source's call; u = inconclusive; x = no result given; + = active, no number; [ ] = dose if it differs, or a comment. The sample as a whole holds a higher share of hits than the screen did. Unless noted, the call rests on the fitted dose curve; in most records, active means well fitted curve in the direction sought with a large enough effect; inconclusive means small, poorly fitted or top-dose-only effect, or another doubt; inactive means no such curve, though single readings can be large; an effect the other way counts as inactive or inconclusive.

SMILES	LmPK inh	Shiga toxin inh	Cycloheximide cs	RE007 growth inh	FBPA Giardia inh	Tb PYK inh
COc1cc(N/C(=N/S(=O)(=O)c2ccccc2)c2ccccc2)ncn1	2.0%	67.7*	45.7*	11.1%	-5.6%	7.2%
Cc1ccc(NC(=O)NCCN2CCCCC2)cc1	0.4%	-1.9	8.8*	u	-0.7%	-6.8%
Cc1ccc(-c2nc3cc(Cl)ccc3o2)cc1NC(=O)COc1ccc(F)cc1	x	x	x	x	x	-0.4%
CN(Cc1cnn(C)c1)Cc1nc(-c2ccc(Cl)cc2)no1	6.8%	40.6	15.9*	-13.8%	-1.8%	0.6%
CN(C)Cc1ccccc1-c1nc(N(C)Cc2ccco2)c2ccccc2n1	x	x	x	x	-5.1%	x
O=C(CCc1nnc(Cc2c[nH]c3ccccc23)o1)NC1CCCC1	0.7%	-0.6	-0.4	5.1%	-4.0%	-14.3%
OC[C@H]1O[C@@H](O[C@@H]2[C@@H](CO)O[C@@](O)(CO)[C@H]2O)[C@H](O)[C@@H](O)[C@H]1O	x	x	x	4.1%[18.4 µM]	x	3.0%
O=C(Nc1ncc2c(n1)-c1ccccc1CC2)c1ccc(F)cc1	2.4%	-6.6	-3.0	23.5%	-5.9%	1.7%
COc1ccc(OC)c(-c2cc(C(=O)N3CCCc4ccccc43)no2)c1	5.1%	4.4	9.6	12.6%	-10.3%	1.0%
COc1ccc(NC(=O)C2CCCO2)cc1 (stereo unspecified)	1.2%	27.0	16.4*	0.1%	-2.6%	2.5%
O=C(N/N=C/c1ccccc1F)NC12CC3CC(CC(C3)C1)C2	3.1%	54.0*	33.0*	1.5%	7.8%	0.1%
O=C(N/N=C/C=C/c1ccccc1)c1ccncc1	-1.1%	-19.8	0.3	1.8%	u	5.8%
Cc1ccc2[nH]c3c(=O)n(N)c(C)nc3c2c1	-6.7%	37.5	16.7*	-16.5%	-4.0%	-3.2%
COc1ccc(-n2nc(C(=O)NCC(=O)N3CCC4(CC3)OCCO4)c3ccccc3c2=O)cc1OC	5.0%	36.9	16.6*	-1.9%	2.1%	-2.2%
COc1ccc(CN(Cc2ccco2)c2cnc(S(C)(=O)=O)nc2C(=O)Nc2ccc(C)c(Cl)c2)cc1	x	x	x	x	x	-3.5%
CCCN(CCC)C(=O)c1cc2c(=O)n3cccc(C)c3nc2s1	-1.0%	-20.8	-1.6	-13.9%	-10.3%	-23.7%
COC(=O)c1sc(N2C(=O)C(O)=C(C(=O)c3ccc(C)o3)C2c2ccc(OC)c(OC)c2)nc1C (stereo unspecified)	-0.2%	4.5	-3.9	-11.9%	x	3.0%
CN(C)c1ccc(NC(=O)CCN2C(=O)c3cccc([N+](=O)[O-])c3C2=O)cc1	-1.8%	22.9	15.5*	-12.0%	0.4%	-18.2%
Cc1ccc(-c2csc3ncnc(SCC(=O)c4ccc5c(c4)OCCO5)c23)cc1	0.3%	-14.6	-2.8	-9.4%	18.1%	1.2%
Cc1ccc(Cn2c(C3CCCN3c3nc(-c4cc(Cl)c(N)c(Cl)c4)cs3)nc3cc(C(=O)NCCCO)ccc32)cc1 (stereo unspecified)	x	x	x	-1.0%	x	-13.1%
Cc1cccc(NC(=O)NC2CCCCCCC2)c1	-0.1%	92.6*	41.5*	8.0%	x	5.7%
Cc1ccc(N2CCN(C(=O)CCS(=O)(=O)c3cc4c(cc3Cl)NC(=O)CO4)CC2)c(C)c1	x	x	x	x	x	-4.4%
O=C(COc1ccccc1Br)Nc1ccccc1C(F)(F)F	0.9%	60.8*	23.1*	-27.5%	0.2%	-7.4%
O=c1cc[nH]c2c1ccc1c(=O)cc[nH]c12	1.0%	26.6	6.6	-1.7%	u	-8.9%
Cc1ccc(/C=N/NC(=S)NC(C)C)o1	1.9%	24.2	8.5	-0.2%	-5.3%	0.7%
SMILES	LmPK inh	Shiga toxin inh	Cycloheximide cs	RE007 growth inh	FBPA Giardia inh	Tb PYK inh
c1ccc(CCCNc2ncccn2)cc1	-2.6%	+	32.1*	-15.6%	-11.6%	6.2%
O=C(O)c1cc(N/N=C/c2ccc(N3CCOCC3)cc2)ccc1Cl	2.3%	136.9*	59.4*	-8.2%	1.3%	-5.1%
CCCN(C(=O)CSc1nc2ccccc2n1CC)C1CCS(=O)(=O)C1 (stereo unspecified)	-6.7%	-12.3	8.9	-18.2%	x	-0.8%
COc1ccccc1N1C(C)=CC(=C(C#N)c2nc3ccccc3s2)C=C1C	0.3%	41.7	21.8*	-0.6%	-12.7%	-10.5%
CC1(C)CC(=O)C(C=Nc2ccccc2Sc2ccccc2)=C(O)C1	4.4%	-14.7	12.8	20µM*	-6.2%	-5.9%
CC(O)(C#CCN1CCCCC1)c1ccccc1 (stereo unspecified)	0.3%	11.7	-1.3	0.6%	6.6%	-13.0%
Oc1c(C(c2ccc(Cl)cc2)N2CCOCC2)sc2nc(-c3ccco3)nn12 (stereo unspecified)	x	x	x	x	x	-7.0%
CCOC(=O)/C=C/C(=O)OCC(=O)Nc1ccc(OC)c(Cl)c1	-0.2%	-1.6	12.4*	-3.1%	1.8%	-2.3%
CC(C)(C)n1nnnc1C(c1cccnc1)N1CCOCC1 (stereo unspecified)	3.3%	-10.8	-0.9	-11.2%	3.1%	-1.3%
CN(CCc1ccccc1)C(=O)c1ccc(NC(=O)Cc2ccc(NC(=O)C3CCN(C(=O)c4ccccc4)CC3)cc2)cc1	x	x	x	-1.3%	x	4.0%
O=C(OCCN1CCCCC1)c1ccccc1Br	3.1%	39.6	35.4*	-1.1%	-23.9%	-13.7%
Cc1cc(NC(=O)c2ccccc2F)on1	-10.9%	67.0*	41.8*	-3.8%	5.1%	-1.2%
CCOC(=O)C1CCCN(C(=O)c2ccc3c(c2)N(Cc2ccc(Cl)cc2)C(=O)c2ccccc2S3=O)C1 (stereo unspecified)	x	x	x	x	x	-7.1%
CCn1cc(Br)c(C(=O)Nc2ccc(Cl)cc2Cl)n1	0.2%	54.8	25.5*	-19.1%	3.9%	-4.1%
CCCc1ccc(OCCNC(=O)CC)cc1	-5.7%	21.8	16.4*	-5.0%	0.4%	1.1%
CCCCCCCCCCCCCCCCCC(=O)NCCc1ccc(O)c(O)c1	x	x	x	x	3.0%	x
O=S1(=O)CCC(NC(=S)N2CCOCC2)C1 (stereo unspecified)	1.5%	15.8	2.6	x	-4.0%	-9.4%
CCn1nnnc1NC(=O)c1cccc(OC)c1	-2.8%	82.6*	32.4*	3.2%	-0.1%	0.9%
O=C1Nc2ccccc2/C1=N\c1sc2c(c1C(=O)Nc1ccccc1)CCCC2	-2.8%	22.4*	8.4	16.1%[3.69 µM]	-2.1%	x
O=C(c1ccc(C(=O)N2CCCCCC2)cc1)N1CCCCCC1	-5.0%	25.7	-1.7	5.6%	2.4%	-6.4%
CCC1(c2ccccc2)NC(=O)N(CC(=O)N2CC(=O)Nc3ccccc32)C1=O (stereo unspecified)	x	x	x	1.8%	x	4.2%
CC(C)c1ccc(N(C(=O)c2ccco2)C(C(=O)NC2CCCC2)c2ccncc2)cc1 (stereo unspecified)	2.3%	72.8*	33.0*	0.1%	-0.3%	3.0%
CC(C)C[C@@H](CN1CCC[C@H]1CN1C(=O)C(=O)NC[C@@H]1Cc1ccccc1)N1C[C@H](Cc2ccccc2)N(CC2CCCCC2)C(=O)C1=O	x	x	x	-1.7%	x	1.0%
CCOC(=O)c1ccc(NC(=O)c2nn(CC)cc2Br)cc1	-10.0%	52.8*	35.4*	12.4%	-3.7%	-0.4%
Cc1ccc(Cc2c(-c3cccc(Cl)c3)nc3c(C)cc(Br)cn23)cc1	x	x	x	-7.4%	x	7.2%
